Assay outcomes from PubChem BioAssay.
In the library only some 10% were active in any assay of this set; here they are far more common.
JMJD2A Tudor inh: blocks the human JMJD2A Tudor domain; O75164; AlphaScreen JMJD2A-Tudor / H3K4me3 peptide binding; Potency, µM (highest dose often 114 µM), for inactives: at the highest dose activity change, negative = inhibition, actives largely listed as inhibitors; 390,000 compounds, 4.4% hits; further: on the % scale 0 is the no-effect control and ±100 the full control effect; nearly all actives have a fitted effect of over 50% in size
HP1b binding inh: HP1-beta chromodomain-methylated histone interaction inhibition. P83916. AlphaScreen HP1-beta / biotin-H3K9me3 peptide binding. Potency, µM (highest dose often 114 µM), without a hit: top-dose activity change, negative = inhibition, most hits filed as inhibitors. 390,000 compounds, 0.56% hits; further: nearly all actives have a fitted effect of over 70% in size
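Compound inhibition of the preformed complex between 50 nM HP1-beta and 50 nM biotinylated H3K9me3 peptide was read by AlphaScreen. Buffer was PBS pH 7.4 with 0.01% Tween-20. Incubations ran 30 min at room temperature, with 10 ug/mL donor/acceptor beads.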
GLS inh: blocks human kidney-isoform glutaminase activity; 410,000 compounds, 0.21% hits; Potency, µM (doses to about 45.5 µM), inactives show top-dose activity change, negative = inhibition, actives largely listed as inhibitors; O94925; GLS enzymatic activity, qHTS titration; further: on the % scale 0 is the no-effect control and ±100 the full control effect
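Read-out is an Amplex red fluorescence increase coupled through glutamate oxidase and HRP, measured before and after 30 min room-temperature incubation. hKGA is in 45 mM KH2PO4 (pH 8.2) with 0.02% Tween-20; glutamine added as 1mM solution.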
G9a block: inhibitors of human histone lysine methyltransferase G9a. Q96KQ7. G9a H3K9 monomethylation, AlphaScreen, 2 h. Potency, µM (series often up to 102 µM), for the others: top-dose activity, negative = inhibition, actives largely listed as inhibitors. 350,000 compounds, 8.8% hits. AID 504332; further: on the % scale 0 is the no-effect control and ±100 the full control effect; nearly all actives have a fitted effect of over 75% in size
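Using a bead-based AlphaScreen, monomethylated H3K9 product from 2 h room-temperature reactions (G9a 20 nM, peptide 500 nM, SAM 20 uM) was detected with 0.5 ug/mL rabbit anti-H3K9me1 antibody.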
BAZ2B inh: BAZ2B (human) inhibition; Q9UIF8; AlphaScreen BAZ2B-H3K14Ac peptide displacement; Potency, µM (highest dose often 114 µM), for inactives: at the highest dose activity change, negative = inhibition, actives largely listed as inhibitors; 360,000 compounds, 4.4% hits; AID 504333; further: on the % scale 0 is the no-effect control and ±100 the full control effect; nearly all actives have a fitted effect of over 60% in size
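BAZ2B (50 nM) with biotin-H3(5-23)K14Ac peptide (50 nM) in PBS pH 7.4, 0.01% Tween-20, preformed 30 min, then compound 30 min at room temperature; top concentration 110uM. AlphaScreen streptavidin donor/nickel chelate acceptor beads (10 ug/mL final), 20 min dark, signal read.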
* marks the source's active call; other numbers are inactive results; ? = inconclusive; · = not tested or not shown; ! = repeats disagree; [ ] = another dose, or the depositor's remark. The call rests on the fitted dose curve; in most records, active means well fitted curve in the direction sought with a large enough effect; inconclusive means small, poorly fitted or top-dose-only effect, or another doubt; inactive means no such curve, though single readings can be large; an effect the other way counts as inactive or inconclusive. Potency means the concentration at half of the fitted maximal effect.

SMILES	JMJD2A Tudor inh	HP1b binding inh	GLS inh	G9a block	BAZ2B inh
Cc1ccc(C(C)C)c(OCC(=O)c2c(O)c3ccccc3oc2=O)c1	45µM*	-1%	12%	·	·
c1ccc(C2=Nn3c(nnc3-c3ccccn3)SC2)cc1	-31%[57.1 µM]	68%	-4%	?	28µM*
CCCn1ncc(CN2CCC(n3nccc3NC(=O)c3ccccc3OC)CC2)c1C	4%	34%	7%	11%	-1%
Oc1ccccc1/C=N/Nc1nccnc1Cl	?	33%	0%	-6%[12.7 µM]	35µM*
Cc1ccc(OCC(=O)Nc2ccc3c(c2)nc(CCN2CCC(C)CC2)n3C)cc1	-17%	33%	1%	-9%	-15%[57.1 µM]
CC(=O)Nc1ccc(C=NNc2ccc([N+](=O)[O-])cc2S(=O)(=O)Nc2ccccc2C(=O)O)cc1	?	12%	?	·	·
CC(=O)c1ccc(OCC(O)CN2CCN(Cc3ccc4c(c3)OCO4)CC2)cc1 (configuration not stated)	63µM*	48%	2%	?	-10%
Cc1cc(OCC(=O)NNC(=S)NC(=O)c2ccc(Br)o2)ccc1Cl	-18%	12%	15%	32µM*	-33%
CCOC(=O)C1=C(C)Nc2ccc(C)cc2S1	-25%	?	21%	?	50µM*
Clc1ccc(OCc2nn3c(-c4ccco4)nnc3s2)c(Cl)c1	?	13%	-9%	-39%[2.33 µM]	56µM*
O=C(O)c1ccc(Cl)c(S(=O)(=O)Nc2ccc3cn[nH]c3c2)c1	-16%	0%	25%	45µM*	?
CC(=O)c1ccc(NC(=S)Nc2ccc(N3CCOCC3)cc2)cc1	-6%	-17%	?	45µM*	-27%
O=C(CSc1cn[nH]n1)Nc1ccccc1C(=O)O	79µM*	5%	0%	7.9µM*	-10%
O=C(NCc1ccccc1)c1ccc(S(=O)(=O)N2CCCCCC2)cc1	·	·	0%	·	·
Cc1nc2ccc(NC(=O)c3ccc(Cl)c([N+](=O)[O-])c3)cc2s1	-13%	14%	-3%	?	15%
COc1ccc(N/N=C(\C#N)C(=N)N2CCCCC2)cc1	-33%	27%	3%	·	-37%
COc1ccccc1Nc1cc(C)nc(Nc2ccccc2OC)n1	-23%	8%	-9%	2.2µM*	?
Cc1ccc(-n2nc(C)c(NC(=O)CCl)c2C)cc1C	7%	23%	0%	-4%	3%
O=C(O)Cn1cccc1C(=O)c1ccccc1	20%	56%	-4%	56µM*	6%
Cc1ccc(CCNC(=O)c2cc(S(=O)(=O)N3CCOCC3)cn2C)cc1	5%	39%	-1%	3%	5%
CCS(=O)(=O)N1Cc2ccccc2CC1C(=O)NC(C)C12CC3CC(CC(C3)C1)C2 (configuration not stated)	-7%	26%	-12%	14µM*	-7%
C/C(=N\Nc1ccc([N+](=O)[O-])cc1[N+](=O)[O-])c1cc2c(ccc3ccccc32)oc1=O	·	·	·	·	-21%
Cc1ccc(S(=O)(=O)N2CCN(Cc3cccc(F)c3)CC2)cc1	3.2µM*	?	-8%	·	·
CC(C)Cc1nc2ccccc2[nH]1	12%	26%	-5%	?	-2%
COc1ccc(CCN(C)Cc2c(O)ccc3ccccc23)cc1OC	50µM*	-17%	25%	8.9µM*	-7%
COc1ccc(CNC2CCCc3ccccc32)c(OC)c1 (configuration not stated)	50µM*	?	-5%	·	4%
CCOC(=O)COc1ccc(/C=C/[N+](=O)[O-])c(OCC(=O)OCC)c1	-5%	12%	?	71µM*	-24%
O=C(Oc1ccc(Cl)c2cccnc12)N1CCCCC1	-16%	19%	5%	-8%[59 µM]	-3%
CCc1ccc(NC(=O)CCc2ccc(C)o2)cc1	-21%	11%	0%	-50%	?
O=C(Nc1ccc(OC(F)F)cc1)c1cc(S(=O)(=O)N2CCCCC2)ccc1N1CCOCC1	-2%	29%	0%	16µM*	28%
